HTT aggregate: reduces HttQ103-GFP aggregates in PC12 cells. PC12 HttQ103-GFP aggregates, Acumen cytometry, 40 h. Potency, µM (highest dose often 46.1 µM), usual class: inhibitors. hit rate 1.1% among 220,000; also: nearly all actives have a fitted effect of over 60% in size
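PC12 cells stably carrying ecdysone-inducible HTT exon 1 Q103–GFP were induced with tebufenozide (100 nM final) and treated with library compounds in titration. GFP aggregates in lysates were counted by laser scanning cytometry.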
HTT cytoprotect: protects HTT-Q103 PC12 cells, measured by ATP | PC12 HTT-Q103 induced, cytoprotection, ATP luminescence, 40 h | AID 1471 | Potency, µM (series often up to 56.4 µM), most hits filed as activators | hit rate 0.14% among 230,000; also: nearly all actives have a fitted effect of over 45% in size
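PC12 cells with ecdysone-inducible HTT exon 1 Q103-GFP, induced with 100 nM tebufenozide and co-treated with library compounds in a dose series (1536-well, 1500 cells/well). Cytoprotection read as ATP content by ATPlite luminescence.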
ERK EGF block: blocks ERK signaling stimulated by EGF | HEK293-V1b, EGF-stimulated phospho-ERK AlphaScreen | Potency, µM (doses to about 11.5 µM), actives largely listed as inhibitors | hit rate 0.41% among 130,000 | AID 1454; also: nearly all actives have a fitted effect of over 55% in size
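Concentration-response of compounds against EGF-driven ERK phosphorylation in V1b-expressing HEK293 cells; 30 min preincubation, 5 min EGF, AlphaScreen detection; Normalized to DMSO basal and 25 nM EGF.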
Each line names hits and unclear results; the compound was inactive in the other large screens; ! = not confirmed by another sample. Shown are actives, neighbours in structure and some others; about 1.4% of the full set was active somewhere. Calls follow the shape of the dose curve; as a rule, active = well fitted curve in the direction sought with a large enough effect; inconclusive = small, poorly fitted or top-dose-only effect, or another doubt; inactive = no such curve, though single readings can be large; an effect the other way counts as inactive or inconclusive.

CC(C)c1ccc(Nc2c([N+](=O)[O-])c(=O)n(C)c3ccccc23)cc1	ERK EGF block inconclusive
CCCOc1nc2c(c(=O)n(C)c(=O)n2C)n1Cc1cccc2ccccc12	HTT aggregate 12.6µM (no result: ERK EGF block)
CCCCC1(Cc2ccc([N+](=O)[O-])cc2)C(=O)N(c2ccccc2)N(c2ccccc2)C1=O	HTT aggregate 10µM
COc1ccc(Cn2c(SCc3cc(C)ccc3C)nc3cc(OC)c(OC)cc3c2=N)cc1	HTT aggregate 3.16µM (no result: ERK EGF block)
COc1cc(N=c2ssnc2Cl)cc(OC)c1	HTT aggregate 10µM (no result: ERK EGF block)
C=CCc1cc(C(=O)N2CCCCC2)ccc1O	HTT aggregate 22.4µM (no result: ERK EGF block)
O=C1C=C(Nc2ccccc2)C(=O)c2ccccc21	HTT aggregate 11.2µM, ERK EGF block 25.1µM
CCN(CC)S(=O)(=O)c1ccc(N/N=C/c2cccnc2)nc1	none
C/C(=N/NS(=O)(=O)c1ccc(C)cc1)P(=O)(O)O	none (no result: HTT aggregate, ERK EGF block)
COc1ccc2[nH]cc(CCNc3ncnc4ccc(-c5ccccc5OC)cc34)c2c1	none (no result: HTT aggregate, ERK EGF block)
CN(C)c1cc[n+](CC(=O)c2ccc(-c3ccccc3)cc2)cc1	HTT aggregate 16µM
Cc1nn(CC(=O)NCc2ccccc2F)c(C)c1[N+](=O)[O-]	none
O=C(c1cc(C(F)(F)F)cc(C(F)(F)F)c1)N1CCC2(CC1)CN(Cc1ccccc1)C2	none (no result: HTT aggregate)
CC(=O)N(c1ccccc1C)C1CCCC1	HTT cytoprotect inconclusive
COc1ccc(-c2nc3cnc(N4CCOCC4)nc3n(CCc3ccccc3)c2=O)cc1	none (no result: HTT aggregate, ERK EGF block)
CCOc1ccc(/C=C/C(=O)c2cccs2)cc1	none (no result: HTT aggregate)
CC1(C)Cc2ccccc2C(NNC(=O)c2ccccc2)=N1	none
O=C1/C(=C/c2ccc(O)c(O)c2)SC(=S)N1Nc1ccccc1	HTT aggregate inconclusive, ERK EGF block 12.6µM
Brc1ccc2[nH]c3c(N4CCc5ccccc5C4)ncnc3c2c1	HTT aggregate inconclusive (no result: ERK EGF block)
COc1ccc(N2CCN(C(=O)c3cccnc3SCc3cccc(Br)c3)CC2)cc1	HTT aggregate 22.4µM
Cc1onc(-c2ccccc2Cl)c1C(=O)Nc1nnc(-c2ccc(Cl)cc2Cl)s1	HTT aggregate 35µM (no result: ERK EGF block)
CCOC(=O)c1cnc(-n2nc(C)cc2C)nc1NNc1nc(C)cc(C)n1	none
N#Cc1c(NC(=O)c2ccccc2Cl)n(Cc2ccccc2)c2nc3ccccc3nc12	HTT aggregate inconclusive
O=c1c(-c2cc(O)c(O)c(O)c2)coc2cc(O)c(O)c(O)c12	none (no result: HTT aggregate)
CCCCn1c(NC(=O)c2ccccc2Cl)c(C#N)c2nc3ccccc3nc21	HTT aggregate 10µM (no result: ERK EGF block)
O=C(N/N=C/c1cccnc1)c1ccccc1OCc1cccc(Br)c1	none
O=c1c(-c2ccccc2)nc2cnc(N3CCOCC3)nc2n1C1CC1	none (no result: HTT aggregate, ERK EGF block)
CCC(=O)O[C@]1(C(=O)CCl)[C@@H](C)CC2C3C[C@H](F)C4=CC(=O)C=CC4(C)[C@@]3(F)C(O)CC21C (some centres not stated)	none (no result: ERK EGF block)
CCCCCCCCCn1ccc(=N)cc1	none
NC(=NCCCCCCN=C(N)/N=C(\N)Nc1ccc(Cl)cc1)/N=C(\N)Nc1ccc(Cl)cc1	HTT aggregate 14.1µM, ERK EGF block 22.4µM!
CN(Cc1ccccc1)C(=O)[C@H](Cc1ccc2ccccc2c1)NC(=O)[C@@H]1C[C@@H](O)CN1C(=O)c1cn(C)c2ccccc12	none (no result: HTT aggregate, ERK EGF block)
Cc1sc2ncnc(NC3CCN(Cc4ccccc4)CC3)c2c1C	HTT aggregate 7.08µM, ERK EGF block inconclusive
COc1cccc(-c2nc(NCc3cccnc3)c3ccccc3n2)c1	none (no result: HTT aggregate, ERK EGF block)
c1ccc(C(c2ccccc2)N2CCCC3(CCNCC3)C2)cc1	none (no result: HTT aggregate)
O=C(NC1CCCCC1)C(c1ccc(F)cc1)N(Cc1ccco1)C(=O)CN1C(=O)c2ccccc2S1(=O)=O (configuration not stated)	HTT aggregate 22µM
O=C1C=C(Nc2ccccc2C(=O)O)c2ccccc2C1=O	none
Cc1nc2cnc(N(C)C)nc2n(C[C@H]2CCCO2)c1=O	none (no result: HTT aggregate, ERK EGF block)
COc1cccc(NC(=O)CNC(=O)c2ccccc2)c1	none (no result: ERK EGF block)
CCN(CC)S(=O)(=O)c1ccc(N/N=C/c2cc(OC)ccc2O)nc1	HTT aggregate 2.82µM
Cc1c(Cl)cccc1NC(=S)NNc1ncc(C(F)(F)F)cc1Cl	HTT aggregate 13µM (no result: ERK EGF block)
C[C@H]1[C@H](C)CC[C@@]2(C(=O)O)CC[C@]3(C)C(=CC[C@H]4[C@@]5(C)C[C@@H](O)[C@H](O)[C@@](C)(CO)[C@@H]5CC[C@@]43C)[C@@H]12	none (no result: HTT aggregate, ERK EGF block)
Cc1ccccc1NC(=S)NNc1ncc(C(F)(F)F)cc1Cl	HTT aggregate inconclusive (no result: ERK EGF block)
O=C1S/C(=C\c2ccc(N3CCOCC3)o2)C(=O)N1Cc1c(F)cccc1Cl	none (no result: ERK EGF block)
CCC(CC)C1C(C#N)=C(N)Oc2n[nH]c(C)c21 (configuration not stated)	none (no result: ERK EGF block)
c1cn(-c2ncnc3sc4c(c23)CCCC4)cn1	HTT aggregate 11µM (no result: ERK EGF block)
CCOC(=O)CCN1C(=O)[C@H]2[C@H]3[C@H](O)[C@H](O)C/C(=N/NC(=O)OCc4ccccc4)[C@H]3CC[C@@H]2C1=O	none (no result: HTT aggregate, ERK EGF block)
Cc1cc(C(=O)CSc2nc3ccc(Cl)cc3[nH]2)c(C)n1C	none (no result: ERK EGF block)
COc1ccc2c(c1OC)C(Cc1ccccc1)N1CCc3cc4c(cc3C1=C2)OCO4 (configuration not stated)	none (no result: HTT aggregate)
O=C(NC1CCCCC1)C(c1ccc(F)cc1)N(Cc1ccco1)C(=O)Cn1nnc2ccccc21 (configuration not stated)	none (no result: ERK EGF block)
CCC(=O)[C@@H](c1ccccc1)c1ccccn1	none (no result: HTT aggregate, ERK EGF block)
COc1ccccc1N1CCN(C(=O)c2oc3ccc(F)cc3c2C)CC1	HTT aggregate 11µM
CCCOc1nc2c(c(=O)n(C)c(=O)n2C)n1C	none
Nc1nc(Cl)nc2c1ncn2[C@@H]1O[C@H](CO)[C@H](O)[C@H]1O	none (no result: HTT aggregate, HTT cytoprotect)
COC(=O)C/C=C\[C@@H](C)[C@@H](/C=N\O[C@@H](C)c1cc(-c2c(C)cc(C)cc2C)no1)NS(=O)(=O)c1ccc(C)cc1	none (no result: HTT aggregate, ERK EGF block)
COc1cc(NC(=S)NCCc2ccccc2)c(OC)cc1NC(=O)C(C)C	none
CC(=O)c1c(C)oc2ccc(N(C(C)=O)S(=O)(=O)c3ccc(Cl)c([N+](=O)[O-])c3)cc12	HTT aggregate 11.2µM (no result: ERK EGF block)
Cc1ccc2c(c1)Oc1ccc(NC(=O)CCl)cc1C(=O)N2	HTT aggregate 25.1µM
COc1ccccc1NS(=O)(=O)c1ccc(N/N=C/c2c(C)nn(-c3ccccc3)c2N2CCCC2)c([N+](=O)[O-])c1	ERK EGF block 12.6µM
COc1ccc(C(=O)C2CCN(C(=S)Nc3ccc(F)cc3)CC2)cc1	HTT cytoprotect 2.51µM, ERK EGF block inconclusive
CCn1c(SCC(=O)OC2CCCCC2)nc2ccccc2c1=O	HTT aggregate 0.631µM (no result: ERK EGF block)
OCCN(CCO)c1ncnc2nc[nH]c12	none (no result: HTT aggregate, ERK EGF block)
N/C(=N\O)c1cn([C@@H]2O[C@@H](CO)[C@H](O)[C@@H]2O)c2ncnc(NO)c12	none (no result: HTT aggregate, ERK EGF block)
CC(C)(C)Nc1oc(-c2ccccc2)nc1-c1cccc2ccccc12	none (no result: HTT aggregate)
CN(C(=O)CSc1nnc(-c2ccc(F)cc2)c2ccccc12)C1CCS(=O)(=O)C1 (configuration not stated)	HTT aggregate inconclusive
O=C1OC(=O)c2ccccc21	none (no result: HTT aggregate, ERK EGF block)
